We go through 20 compounds from PubChem BioAssay (NCI).

About 79,000 compounds went through this panel and 15% of them were active in at least one assay; those are over-represented in the sample as a whole. Unmarked numbers belong to inactive results. Activity calls are given as the source filed them. Rule as the data show it: active = growth inhibition above about 70%; inactive = the rest.

Assay [1] is described as follows: NCI Yeast Anticancer Drug Screen. Data for the rad50 strain (AID 155).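 Also: 0% = growth of vehicle-only cultures of the same strain.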 Conditions: S. cerevisiae rad50 strain growth inhibition, active compounds read high; at 50.0 µM unless noted. The gist of the method: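 Yeast carrying a defined DNA repair defect were exposed to test compounds, and growth was compared with vehicle-treated controls to give percent inhibition.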
Assay [2] can be described thus: NCI Yeast Anticancer Drug Screen. Data for the mec2-1 strain (AID 157). Conditions: S. cerevisiae mec2-1 strain, active compounds read high; at 50.0 µM unless noted. In short, it runs like this:
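Vehicle-treated cultures served as reference for growth inhibition of compound-exposed mec2-1 yeast.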

The nature of assay [3]: NCI Yeast Anticancer Drug Screen. Data for the sgs1 mgt1 strain (AID 161).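 Also: 0% = growth of cultures given vehicle only.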 Conditions: S. cerevisiae sgs1 mgt1 strain, active compounds read high; at 50.0 µM unless noted. In short, it runs like this: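 Mutant yeast exposed to compound; growth scored against vehicle-only wells.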
A short description of assay [4]: NCI Yeast Anticancer Drug Screen. Data for the cln2 rad14 strain (AID 165).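 Also: 0% = growth equal to vehicle treated cultures.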 The following applies: S. cerevisiae cln2 rad14 strain, active compounds read high; at 50.0 µM unless noted. The gist of the method: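 Each compound was tested on cln2 rad14 yeast. Inhibition of growth was calculated against vehicle-exposed controls.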
Assay [5] in a line: NCI Yeast Anticancer Drug Screen. Data for the bub3 strain (AID 167). The following applies: S. cerevisiae bub3 mutant strain, active compounds read high; at 50.0 µM unless noted. In short, it runs like this:
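Compounds were applied to a genetically altered yeast strain carrying a cell-cycle control defect. Growth inhibition was scored against vehicle-treated controls.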

A short description of assay [6]: NCI Yeast Anticancer Drug Screen. Data for the mlh1 rad18 strain (AID 175). Conditions: S. cerevisiae mlh1 rad18 strain growth inhibition, active compounds read high; at 50.0 µM unless noted. In short, it runs like this: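 Vehicle-treated cultures served as the reference for growth inhibition in a yeast strain carrying DNA damage repair alterations exposed to each compound.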

In the case of `O=C(O)CCc1cnc[nH]1`, the growth inhibition in assay [1] is -0.7%; in assay [2], -1.8%; in assay [3] it was 1.2%; in assay [4], 22.5%; in assay [5], 14.6%; in assay [6], 2.3%.

Regarding `CCC(=O)Cc1nc2n(c1O)/C(=N/C(=O)Nc1ccc(Cl)cc1)N=N2`, the growth inhibition in assay [1] is -2.05%; in assay [2] it was -7.5%; in assay [3], -2.9%; in assay [4], -35.8%; in assay [5], -15.2%; in assay [6] it was 11.6%.

`O=C1C=C(c2ccccc2)C(c2ccccc2)C(c2ccccc2)C1` (stereo not given): the growth inhibition in assay [1] is 1.4%; in assay [2], 21%; in assay [3], 16.4%; in assay [4] it was -5.35%; in assay [5], 3.85%; in assay [6] it was -3.1%.

Regarding `CC12C=CC(=O)C(O)C1CC=CC2` (stereo not given), the growth inhibition was 12.6% in assay [1]; 14.3% in assay [2]; 4.3% in assay [3]; 6.05% in assay [4]; 11.4% in assay [5]; 8.95% in assay [6].

Regarding `CC(CCO)CCCO` (stereo not given), the growth inhibition was -22.1% in assay [1]; -11.8% in assay [2]; 7.35% in assay [3]; -13.8% in assay [4]; -26.2% in assay [5]; -26.8% in assay [6].

As for `CCN(CC)C(=O)Oc1cccc(NC(=O)OC)c1`, the growth inhibition is 16% in assay [1]; 47.2% in assay [2]; 29.4% in assay [3]; 16.1% in assay [4]; 49.2% in assay [5]; 33.4% in assay [6].

`O=C(CSc1nnc(-c2ccc(N=Cc3ccc(Cl)cc3)cc2)o1)Nc1cccc([N+](=O)[O-])c1`: the growth inhibition is -1.95% in assay [1]; -11.1% in assay [2]; 3.85% in assay [3]; 18.1% in assay [4]; -40% in assay [5]; 2.45% in assay [6].

Take `C=C(CC(O)(C(F)(F)F)C(F)(F)F)CC(O)(C(F)(F)F)C(F)(F)F`: the growth inhibition in assay [1] was 64.8%; in assay [2], 94.5% (active); in assay [3] it was 63.9%; in assay [4] it was 65.6%; in assay [5] it was 95% (active); in assay [6], 95% (active).

As for `CCCC1([N+](=O)[O-])c2ccccc2-c2ccc([N+](=O)[O-])cc21` (stereo not given), the growth inhibition in assay [1] is 20.4%; in assay [2] it was 7.9%; in assay [3], 22.4%; in assay [4] it was 11%; in assay [5], 46.1%; in assay [6], 49.7%.

Consider `CCOC(=O)c1[nH]c(-c2[nH]c(-c3[nH]c(-c4[nH]c(C(=O)OCC)c(C)c4C(=O)OCC)c(C(=O)OCC)c3C)c(C)c2C(=O)OCC)c(C(=O)OCC)c1C`, for which the growth inhibition in assay [1] is -24.7%; in assay [2] it was -16%; in assay [3] it was -21.3%; in assay [4], 6.85%; in assay [5], -14.1%; in assay [6], -74%.

In the case of `O=C(NCCNC(=O)C(Br)(Br)Br)C(Br)(Br)Br`, the growth inhibition was 82.3% (active) in assay [1]; 53.5% in assay [2]; 58% in assay [3]; 44.7% in assay [4]; 69.5% in assay [5]; 72.8% (active) in assay [6].

On to `NC(=O)C1CC2(c3ccccn3)c3ccccc3C1c1ccccc12` (stereo not given), for which the growth inhibition in assay [1] was -0.1%; in assay [2], 7.6%; in assay [3] it was 10.4%; in assay [4], 4.2%; in assay [5] it was -22.1%; in assay [6], -6.1%.

As for `NC(N)=Nc1ccc(-c2ccc(N=C(N)N)cc2)cc1`, the growth inhibition was -9.35% in assay [1]; 6.4% in assay [2]; 0.85% in assay [3]; -22.2% in assay [4]; -24.9% in assay [5]; -7.95% in assay [6].

In the case of `O=[N+]([O-])c1ccc(S/N=C\c2ccccc2)c([N+](=O)[O-])c1`, the growth inhibition in assay [1] is -9.95%; in assay [2], 13.7%; in assay [3], 0.25%; in assay [4], 14.6%; in assay [5] it was 7.2%; in assay [6], 8.55%.

As for `CC(C)=CCCC(C)CCO` (stereo not given), the growth inhibition in assay [1] is -5.1%; in assay [2] it was -4.75%; in assay [3], -15.4%; in assay [4] it was 16.4%; in assay [5], -16.6%; in assay [6] it was 3.25%.

For the compound `CC1CCCN1c1ccnc2cc(Cl)ccc12` (stereo not given), the growth inhibition was 11.9% in assay [1]; -3.3% in assay [2]; 7.15% in assay [3]; -2.2% in assay [4]; 8.25% in assay [5]; 20.3% in assay [6].

Take `CC1CCC(C(=O)O)(C(Br)C(=O)O)CC1` (stereo not given): the growth inhibition in assay [1] was -14.5%; in assay [2], -12.7%; in assay [3] it was -12.8%; in assay [4], -27.9%; in assay [5] it was -20.8%; in assay [6] it was -3.3%.

With `CCN(Cc1ccccc1)c1nnnn1-c1ccccc1`, the growth inhibition in assay [1] was -2.5%; in assay [2], -5.25%; in assay [3], 8%; in assay [4], 6.75%; in assay [5] it was 12.1%; in assay [6] it was -10.6%.

Consider `O=C(c1ccccc1)c1ccc2c(Cl)ccc3c2c1CC3`, for which the growth inhibition in assay [1] is -2.8%; in assay [2], -21.3%; in assay [3], -9.75%; in assay [4] it was 12.8%; in assay [5], 7.6%; in assay [6], -8.45%.

As for `Cc1ccccc1OC(=O)Oc1ccccc1C`, the growth inhibition is 8.7% in assay [1]; -2.6% in assay [2]; 4.8% in assay [3]; 1% in assay [4]; 21.1% in assay [5]; 21.9% in assay [6].
